# ADAM17 inh: inhibits human ADAM17. P78536. recombinant ADAM17, EDANS/DABCYL FRET peptide cleavage. inhibition, % at 6.95 µM. 0.83% of 370,000 active;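 active = inhibition above the mean of compounds lying between control limits plus 3 SD, set per campaign, cut at about 8.5% in these data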;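 also: 0% = DMSO-only wells as the low control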
# Target sequence (P78536 215-824 limits assumed): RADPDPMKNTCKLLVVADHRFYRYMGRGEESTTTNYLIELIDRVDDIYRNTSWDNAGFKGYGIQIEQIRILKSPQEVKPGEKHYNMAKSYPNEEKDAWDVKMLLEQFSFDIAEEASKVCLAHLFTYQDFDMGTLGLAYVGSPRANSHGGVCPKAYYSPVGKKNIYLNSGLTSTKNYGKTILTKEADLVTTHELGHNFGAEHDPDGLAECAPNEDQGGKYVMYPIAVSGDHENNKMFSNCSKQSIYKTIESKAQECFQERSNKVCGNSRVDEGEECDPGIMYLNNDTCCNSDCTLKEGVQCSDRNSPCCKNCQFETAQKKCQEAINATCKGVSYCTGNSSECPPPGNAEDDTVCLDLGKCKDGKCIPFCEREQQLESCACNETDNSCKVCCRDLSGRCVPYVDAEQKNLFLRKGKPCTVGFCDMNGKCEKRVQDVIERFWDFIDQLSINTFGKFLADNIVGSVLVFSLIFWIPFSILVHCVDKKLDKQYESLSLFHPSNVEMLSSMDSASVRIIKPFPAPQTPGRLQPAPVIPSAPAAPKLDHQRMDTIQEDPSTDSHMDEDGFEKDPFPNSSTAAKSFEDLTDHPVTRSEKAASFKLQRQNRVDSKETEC
# ADAM10 inh: ADAM10 inhibition, QFRET primary screen. recombinant ADAM10, EDANS/DABCYL FRET peptide cleavage, 3 h. inhibition, % at 7 µM. 0.62% of 370,000 active. AID 720582;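 active = inhibition above a per-campaign cutoff equal to the mean of compounds falling between control-based bounds plus 3 SD, cut at about 20% in these data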;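 also: 0% = DMSO wells while the 100% control is not disclosed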
# NPR1 activator: GC-A (human) enzyme activation | P16066 | HEK293 GC-A cells, cGMP TR-FRET, EC30 ANP; 0% at EC30 ANP, 100% saturating ANP | activation, % at 10 µM | 0.14% of 370,000 active | AID 1671463; in the data active = activation above about 40%
# NPR2 activator: GC-B (human) receptor activation; activation, % at 10 µM; HEK293-GC-B cells, CNP EC30, cGMP TR-FRET; 0% at EC30 CNP, 100% saturating CNP; AID 1920062; P20594; 0.11% of 370,000 active;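 active = activation at 10 µM reaching about 35% in either raw or pattern-adjusted values, limit read from the data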
# FAS-TE inh: blocks the thioesterase domain of human fatty acid synthase; 0.67% of 360,000 active; inhibition, % at 15 µM; AID 602261; P49327; recombinant FAS-TE, OMFH fluorogenic substrate, fluorescence endpoint;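 active = compounds whose normalised, plate-corrected inhibition of enzyme fluorescence in the single-dose primary screen is 50% or more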;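 also: 0% = DMSO with enzyme and 100% = substrate without enzyme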
# An asterisk follows results filed as active; i = inactive; · = no result given. In the library only some 2% were active in any assay of this set; here they are far more common.
SMILES,ADAM17 inh,ADAM10 inh,NPR1 activator,NPR2 activator,FAS-TE inh
CCN(CC)S(=O)(=O)c1ccc2c(c1)nc(CCC(=O)Nc1cccc(C(F)(F)F)c1)n2CC,10*,17,-8,-6,20
O=C(CNC1CCCCC1)Nc1cccc([N+](=O)[O-])c1,-5,3,5,-2,12
CC(C)CNc1ncnc2c1sc1nc(N3CCOCC3)c3c(c12)CC(C)(C)OC3,-9,-19,42*,39*,19
CC(=O)OCCN1C(=O)c2ccc(-c3nc4ccccc4c(=O)o3)cc2C1=O,-6,0,47*,10,-2
C=CCn1c(=O)c2c(C)c(C)sc2n2c(Nc3ccc(OC)cc3)nnc12,0,4,34,39*,-7
COC(=O)C1CN(Cc2cn(Cc3ccccc3)nn2)CCS(=O)(=O)N1Cc1ccc(F)cc1 (centres undefined),-4,-8,-1,2,·
CCOc1ccc(CCNC(=O)CN2C(=O)c3cccnc3Oc3ccc(C)cc32)cc1OCC,1,9,-2,3,-3
CCCCn1c(SC(C)C(=O)c2ccc(OC)cc2)nc2cc(S(N)(=O)=O)ccc21 (centres undefined),20*,26*,-9,-7,15
O=C(OC12CCCN(C1)/C(=C/c1ccccc1)C2)c1ccc(Cl)cc1 (centres undefined),6,18,0,5,·
Cc1ccc(NC2(C#N)CCCC2)cc1,-4,-30,1,1,-9
CC(=O)Nc1ccc(NC(=O)CN(c2ccc([N+](=O)[O-])cc2)S(=O)(=O)c2ccccc2)cc1,0,-4,-4,-3,21
CC1(C)Cc2c(c(-c3ccco3)nc3sc4c(NCCN5CCOCC5)ncnc4c23)CO1,-119,-499,17,3,5
O=C1CCS/C(=N\N=C\c2ccc(Cl)cc2Cl)N1,-1,-4,56*,-5,-1
Cc1cnc(NC(=O)C2CC(=O)N(c3cccc(Cl)c3)C2)s1 (centres undefined),-1,6,14,37*,2
CCOc1cc(/C=C2/C(=O)ON=C2C)ccc1OCc1ccc(F)cc1,0,-3,42*,35*,1
Cc1ccc2ccc(C(Nc3ccccn3)c3ccccc3)c(O)c2n1 (centres undefined),8,25*,-2,-2,-3
Cc1cccc2sc(NC(=O)C3CCN(S(=O)(=O)c4cc([N+](=O)[O-])ccc4Cl)CC3)nc12,6,20*,3,-3,46
CC(C)(C)C(=O)NC1CCCCN(Cc2cccc(C(F)(F)F)c2)C1=O (centres undefined),-2,-2,3,6,·
CCOC1=C2CN(S(=O)(=O)c3ccc(C)cc3)C(c3cccc(Cl)c3)CC2N(S(=O)(=O)c2ccc(Cl)cc2)C(c2ccccc2)C1 (centres undefined),-2,-13,0,0,·
O=S(=O)(Nc1ccc(N=Nc2ccc(O)c3ccccc23)cc1)c1ccccc1,14*,16,-12,-10,39
CC(=O)c1c(N)nc2n(c1=O)CCCCC2,-4,-1,-1,112*,-9
Cc1c(C(=O)NCc2ccc(F)cc2)sc(=O)n1Cc1ccc(Cl)c(Cl)c1,5,5,-2,1,33
Cc1csc(SCC(=O)N(C)C2CCS(=O)(=O)C2)n1 (centres undefined),-8,0,5,90*,-7
c1cncc(-c2ccc3ncnc(NCc4ccc5c(c4)OCO5)c3c2)c1,-1,-8,5,12,-1
Cc1ccc(S(=O)(=O)c2nnn3c2nc(N2CCCCC2)c2ccccc23)cc1,3,-5,21,26,35
SMILES,ADAM17 inh,ADAM10 inh,NPR1 activator,NPR2 activator,FAS-TE inh
COc1cc([N+](=O)[O-])cc2sc(NC(=O)C3CC3)nc12,1,12,47*,-4,-4
NC(=O)C1(Nc2ccc(-c3ccc(Cl)cc3)cc2)CCCC1,-10,-29,58*,-9,6
COc1ccc(NC(=S)NC(NC(=O)c2cccc(C)c2)C(Cl)(Cl)Cl)c([N+](=O)[O-])c1 (centres undefined),7,21*,-7,6,15
C[C@@H]1CN([C@@H](C)CO)C(=O)CCCn2nncc2CO[C@H]1CN(C)S(=O)(=O)c1ccc(C#N)cc1,-5,-22,5,1,-4
C=CCn1c(C)cc(C(=O)Cn2ncc(Cl)c(Cl)c2=O)c1C,-4,-3,38,49*,6
C=CCn1c2ccccc2c2nnc(SCC(N)=O)nc21,1,1,2,0,-4
COc1ccc(NC(=O)c2csc3c2CCCC3)cc1,·,·,-1,-6,11
O=C(O)c1ccccc1C(=O)c1cccc2c(Br)cccc12,-1,2,58*,26,-7
Cc1ccc(CNC(=O)c2cc(C3CC3)nc3c2cnn3C(C)C)cc1,-10,-34,40*,50*,22
COc1ccc(COc2cc(-c3cccc(OC)c3)nc3ccc(NC(=O)C(C)C)cc23)cc1,-136,-431,52*,55*,16
N[C@H](C(=O)N[C@@H](Cc1ccccc1)C(=O)N1CCC2CCN(S(=O)(=O)c3ccccc3)CC21)c1ccccc1 (some centres undefined),-8,-14,1,0,·
Cc1cccc(OCc2nnc(SCC(=O)OC3CCCCC3)o2)c1,8,12,60*,-2,20
CCOC(=O)c1cnn(-c2c(Cc3ccccc3)c(C)nc3c(-c4ccccc4)c(C)nn23)c1N,10*,10,0,6,39
COc1ccc(OC)c(N=c2oc3cc(O)ccc3cc2C(N)=O)c1,-414,i,56*,0,-7
C#CCCCN([C@@H](CC(C)C)C(=O)OC)S(=O)(=O)c1ccccc1Br,8.6*,14,-5,-3,·
O=C(Nc1ccc2[nH]c(=S)sc2c1)c1ccccc1,-1,5,-2,0,1
CCOc1ccc(C(=O)Nc2nnc(NC(=S)Nc3ccccc3)s2)cc1,6,10,0,-2,3
CCCCCCCCCCCCN1[C@@H](CC(=O)O)c2cc(C(F)(F)F)ccc2S1(=O)=O,2,22*,2,0,58*
Cc1ccc(-n2nc3c(=S)[nH]nc(C)c3c2C)cc1,-5,2,41*,17,-5
CC(=O)Nc1nc2c(C)c(Cl)ccc2s1,-5,-1,49*,-3,-5
Cn1nc([N+](=O)[O-])c(C(C#N)c2ccccn2)c(Cl)c1=O (centres undefined),-3,-7,4,2,14
Cc1ccc(Cc2c(-c3ccc(C)cc3)nc3ccc(Cl)cn23)cc1,-9,-45,30,37*,10
COc1cc(CNc2ccc3[nH]c(=O)[nH]c3c2)ccc1OCc1ccccc1F,-49,-181,-2,43*,0
CN(C)c1ccc(C(O)c2cc3ccccc3s2)cc1 (centres undefined),10*,13,1,1,8
Cc1ccc(C(=O)N2CCC(Oc3cccnc3)CC2)cc1,-5,-5,4,2,·

# Screening results as filed in PubChem BioAssay.
